Source: PubChem BioAssay
Rows were chosen to be rich in hits. Some 9% of all compounds tested hit in one or more screens of this group.
ALDH1A1 inh: blocks purified human ALDH1A1 activity; P00352; Purified ALDH1A1, NADH fluorescence, propionaldehyde substrate; Potency, µM (doses to about 75.3 µM), for the others: at the highest dose activity, negative = inhibition, hits mostly inhibitors; 220,000 tested, 7.3% active; AID 1030; active = well fitted inhibition curve with a large enough effect, not every such curve was filed as active; inconclusive = small, poorly fitted or top-dose-only effect, or another doubt; inactive = no such curve, though single readings can be large or run the other way;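 also: plate controls were no enzyme wells and a reference inhibitor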
Target sequence (P00352 whole entry, looked up): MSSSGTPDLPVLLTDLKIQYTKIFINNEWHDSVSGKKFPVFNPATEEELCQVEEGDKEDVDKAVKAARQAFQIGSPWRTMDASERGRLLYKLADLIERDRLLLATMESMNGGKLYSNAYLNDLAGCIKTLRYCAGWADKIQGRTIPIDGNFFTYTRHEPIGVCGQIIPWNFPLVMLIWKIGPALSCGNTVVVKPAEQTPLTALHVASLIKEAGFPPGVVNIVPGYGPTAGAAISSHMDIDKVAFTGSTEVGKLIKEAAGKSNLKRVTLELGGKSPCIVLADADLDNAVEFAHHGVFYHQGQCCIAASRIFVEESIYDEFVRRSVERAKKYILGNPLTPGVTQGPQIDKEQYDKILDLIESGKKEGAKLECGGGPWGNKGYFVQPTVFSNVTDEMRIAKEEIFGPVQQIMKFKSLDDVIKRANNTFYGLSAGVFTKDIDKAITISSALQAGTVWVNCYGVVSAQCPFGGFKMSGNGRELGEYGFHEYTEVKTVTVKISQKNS
Lamin A splicing: LMNA splicing modulation. HeLa LMNA splicing GFP/RFP minigene ratio, 48 h. Potency, µM (doses to about 46.1 µM), for the others: at the top dose ratio change, negative = inhibition, actives largely listed as inhibitors. 200,000 tested, 0.01% active; active = well fitted inhibition curve with a large enough effect in the signal ratio, with a control signal flat, not every such curve was filed as active; inconclusive = small, poorly fitted or top-dose-only effect, or effect the other way, or a change in a side signal; the % refers to the signal ratio; also: % is scaled to controls: 0 for no effect and ±100 for the full control effect
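Read-out is the ratio of GFP to DsRed2 object intensity, acquired by 488 nm laser-scanning cytometry on HeLa lamin A-EGFP minigene reporter cells. Compound incubation 48 hrs at 37 °C in Opti-MEM with 2% FBS; DMSO 0.5% final.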
HttQ103 aggreg: inhibitors of mutant huntingtin aggregate formation in PC12 cells; Potency, µM (doses to about 46.1 µM), inactives show at the highest dose activity change, negative = inhibition, hits mostly inhibitors; AID 1688; 220,000 tested, 1.1% active; PC12 HttQ103-GFP aggregates, Acumen cytometry, 40 h; also: % is scaled to controls: 0 for no effect and ±100 for the full control effect; nearly all actives have a fitted effect of over 60% in size
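Quantitative HTS on tebufenozide-induced (100 nM) PC12 cells stably expressing polyQ103 Huntingtin exon 1–GFP. Reduction of bright GFP aggregates, detected by laser scanning cytometry after lysis, identified actives across the titration.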
KinaseGlo FLuc: blocks Kinase-Glo luciferase, a counter-screen artifact. AID 1379. Potency, µM (top dose mostly 38.3 µM), for inactives: top-dose activity change, negative = inhibition, usual class: inhibitors. Kinase-Glo luciferase, ATP luminescence, 8 min. Q27757. 200,000 tested, 0.28% active; also: % is scaled to controls: 0 for no effect and ±100 for the full control effect; nearly all actives have a fitted effect of over 60% in size
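Inhibition of Kinase-Glo luciferase light generation was assessed at 10 uM ATP in pH 7.2 imidazole buffer, with luminescence measured after eight minutes at ambient temperature.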
HTT ATP protect: cytoprotection in Huntington HTT-Q103 PC12 cell model. AID 1471. 230,000 tested, 0.14% active. PC12 HTT-Q103 induced, cytoprotection, ATP luminescence, 40 h. Potency, µM (top dose mostly 56.4 µM), without a hit: cytoprotection (ATP increase), most hits filed as activators; also: % of control where 0% means no effect; nearly all actives have a fitted effect of over 45% in size
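Compounds were screened for protection of PC12 cells against cell death after tebufenozide induction (100 nM final) of mutant Huntingtin exon 1 (Q103) fused to GFP.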
HPGD inh: inhibitors of human 15-hydroxyprostaglandin dehydrogenase (HPGD). P15428. purified HPGD, NADH fluorescence kinetic, PGE2 substrate. Potency, µM, inactives show top-dose activity change, negative = inhibition, actives largely listed as inhibitors. 150,000 tested, 4.3% active. AID 894; active = well fitted inhibition curve with a large enough effect, not every such curve was filed as active; inconclusive = small, poorly fitted or top-dose-only effect, or another doubt; inactive = no such curve, though single readings can be large or run the other way; also: % is scaled to controls: 0 for no effect and ±100 for the full control effect
Target sequence (P15428 whole entry, looked up): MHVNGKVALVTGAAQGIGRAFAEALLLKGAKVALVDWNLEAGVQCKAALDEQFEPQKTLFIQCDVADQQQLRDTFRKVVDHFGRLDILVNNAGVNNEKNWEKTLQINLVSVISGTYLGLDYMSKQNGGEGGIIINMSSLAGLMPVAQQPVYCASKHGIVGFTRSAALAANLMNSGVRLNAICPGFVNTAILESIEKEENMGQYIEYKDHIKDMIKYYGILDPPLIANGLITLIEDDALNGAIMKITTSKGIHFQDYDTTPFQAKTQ
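20 nM HPGD preincubated 15 min at room temperature with compound in 50 mM Tris-HCl pH 8, 0.01% Tween 20. Started with 1 mM NAD+ and 30 uM prostaglandin E2; NADH fluorescence (360/450 nm) read 5 times over 30-s intervals, last minus first.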
* marks the source's active call; other numbers are inactive results; ? = inconclusive; nt = no result given; [ ] = remark or other dose. Unless noted, calls follow the shape of the dose curve; as a rule, active = well fitted curve in the direction sought with a large enough effect; inconclusive = small, poorly fitted or top-dose-only effect, or another doubt; inactive = no such curve, though single readings can be large; an effect the other way counts as inactive or inconclusive. Potency is read from the fitted curve at half-maximal effect.

SMILES	ALDH1A1 inh	Lamin A splicing	HttQ103 aggreg	KinaseGlo FLuc	HTT ATP protect	HPGD inh
CC(C)=CCN1CCN(Cc2cnc(N3CCOCC3)s2)CC1CCO (centres undefined)	25µM*	nt	18%[9.22 µM]	-3%	-8%[10 µM]	nt
C[N+](C)(C)CCCCCC(=O)/C=N/O	5%	-2%	9%	-1%	15%[10 µM]	-3%
CCOCC(=O)Nc1ccc(C(=O)Nc2ccccc2Cl)cc1	3%	5%[46 µM]	-4%[9.22 µM]	-2%	-10%[10 µM]	nt
Cc1ccc(C)c(CSc2nnc(-c3cccnc3)o2)c1	?	18%	-4%	-3%	-16%[10 µM]	25µM*
CCOc1ccc(NC(=O)Cn2c(=O)oc3cc(S(=O)(=O)N4CCCCCC4)ccc32)cc1	nt	-9%[46 µM]	nt	nt	nt	nt
COc1ccc(NC(=S)N(Cc2ccc(Cl)cc2)Cc2ccc(C(=O)O)cc2)cc1Cl	20µM*	?	-9%	-2%	17%	nt
COc1ccc(-c2[nH]ncc2CN2CCCN(C(=O)c3ccco3)CC2)cc1F	nt	nt	7%[9.22 µM]	nt	21%[10 µM]	nt
COc1ccc(CCNc2oc(COc3ccccc3F)nc2C#N)cc1	?	-10%	-13%	0%	-2%[10 µM]	18µM*
CCOC(=O)c1sc(NC(=O)COC(=O)CNC(=O)c2ccco2)c(C(=O)OCC)c1C	28µM*	?	-27%	2%	28%[10 µM]	-26%
Cn1c(=O)c(C(=O)CCl)c(N)n(Cc2ccccc2)c1=O	7.1µM*	?	-3%	2%	nt	-7%
COc1ccccc1/C=C/C=N/n1c(-c2ccncc2)n[nH]c1=S	4%	?	-1%	1%	23%[0.074 µM]	14µM*
COc1ccc(-c2oc3c(OC)c(OC)c(OC)c(O)c3c(=O)c2OC)cc1OC	-8%	nt	-24%[9.22 µM]	nt	-9%[10 µM]	nt
COC(=O)C1=C(C)NC(C)=C(C(=O)OC)C1c1cn(-c2ccccc2)nc1-c1ccco1	?	27%	16%	-5%	5%	?
CN(C)c1cc[n+](CC(=O)c2ccc(-c3ccccc3)cc2)cc1	?	?	16µM*	0%	-77%	nt
COc1cc(/C=C(\C#N)C(=O)c2c(C)[nH]c3ccccc23)cc(OC)c1OC	8.9µM*	-11%	0%	nt	18%[10 µM]	nt
CCOC(=O)c1c(NC(=O)CSc2nnc(CNc3ccc(Cl)cc3)o2)sc(C)c1C	11µM*	-11%	-13%	1%	24%[10 µM]	-4%
CCCCC/C=C\C/C=C\C/C=C\C/C=C\CCCC(=O)C(F)(F)F	20µM*	nt	nt	2%[39.9 µM]	?	-4%
O=C1CS(=O)(=O)C2(C(=O)N(Cc3ccccc3)c3ccccc32)N1c1ccc(F)c(Cl)c1 (centres undefined)	nt	-5%[46 µM]	nt	nt	nt	nt
O=C(CSc1cccc[n+]1[O-])Nc1cc([N+](=O)[O-])ccc1Cl	-13%	nt	10%	4%	-21%	nt
CC(NC(=O)CCOc1ccccc1)c1ccccc1 (centres undefined)	8%	6%	1%	18%	-14%	-14%
COC(=O)c1ccc2c(=O)n(Cc3ccco3)c(SCC(=O)Nc3ccc(C)c(Cl)c3)nc2c1	?	15%	4%	0%	6%[10 µM]	-2%
Nc1cc(Cl)ccc1N1CCCCCC1	18µM*	?	?	1%	-7%[10 µM]	nt
CC1(C)CC(=O)C/C(=N\NC(=O)C2C3CCCCC32)C1 (centres undefined)	-8%	-5%[46 µM]	nt	-4%	nt	nt
COc1cc(OC)c(NC(=O)Cn2c(=O)cc(C(F)(F)F)c3c(C)nn(C)c32)cc1Cl	nt	-1%[46 µM]	nt	nt	nt	nt
CC(=O)OCC1=C(C(=O)O)N2C(=O)C(NC(=O)c3ccc(COc4c(C)cccc4Cl)o3)C2SC1 (centres undefined)	?	-2%[46 µM]	14%	-1%	-33%	nt
SMILES	ALDH1A1 inh	Lamin A splicing	HttQ103 aggreg	KinaseGlo FLuc	HTT ATP protect	HPGD inh
Cc1nc2cnc(N(C)C)nc2n(CCC#N)c1=O	?	-6%	nt	nt	-6%	nt
CCOC(=O)c1ccc(NC(=O)CCC(CC)C(=O)O)cc1 (centres undefined)	0%	-2%	-13%	-2%	-23%	-10%
C/C(=C\C(=O)c1ccccc1)Nc1ccc(O)cc1	-12%	-2%	13%	21%	-27%	-8%
CC(C)(C)c1csc(NC(=O)Cn2cnc3ccccc3c2=O)n1	13µM*	3%	-7%	-1%	12%[10 µM]	20µM*
CS(=O)(=O)N1CCN(c2ccccc2NC(=O)CSc2nnc(-c3ccco3)o2)CC1	13µM*	-10%	2%	2%	nt	-10%
CCCCN1C(=O)c2ccc(C(=O)Nc3ccccc3N3CCOCC3)cc2C1=O	0.89µM*	nt	21%	1%	6%	nt
Cc1ccc(Cn2nnc3c(=O)[nH]c(C4CCCN(C(=O)Nc5ccc(F)cc5F)C4)nc32)cc1 (centres undefined)	?	10%	2%	-3%	-54%	-20%
COc1ccc(S(=O)(=O)NC(CC(=O)NC2CCCC2)c2ccco2)cc1 (centres undefined)	?	4%	-14%	5%	-12%	-13%
COc1ccc(O)c(/C=N/N=C2/C(=O)Nc3ccccc32)c1	?	-13%[46 µM]	18%	-5%	-8%	nt
CC(C)(C)C(=O)/C(C#N)=C/c1cccs1	nt	nt	-10%[9.22 µM]	nt	13%[10 µM]	nt
C=C1C(=O)[C@@]23[C@H](O)C[C@@H]4C(C)(C)CC[C@H](O)[C@@]4(C)[C@@H]2CC[C@@H]1[C@H]3O	0%	?	2.8µM*	-1%	nt	-21%
COCC(=O)Nc1ccc2c(c1)OCO2	-2%	nt	-10%[9.22 µM]	-3%	-33%[10 µM]	nt
CC(=O)N/C(=C\c1cccs1)C(=O)O	0%	nt	-6%	1%	-16%	nt
C(=N\n1c2ccccc2c2ccccc21)/c1ccccc1	1%	-8%	-9%	1%	23%[10 µM]	-19%
Cc1ccc(C(=O)N2CCCC(c3ccc(Cl)cc3)=N2)cc1	13µM*	-8%[9.22 µM]	-9%	-1%	-13%	nt
COc1ccc(OC)c(CN2CCCC(C(=O)c3ccccc3SC)C2)c1 (centres undefined)	9%	nt	-32%	2%	-24%	nt
COC(=O)c1ccccc1NC(=O)c1c(O)c2c([nH]c1=O)CCCC2	-12%	0%	?	-4%	-26%	-24%
COc1ccccc1N1CCN(C(=O)c2ccc(CS(=O)(=O)c3ccccc3OC)o2)CC1	18µM*	?	13%	2%	8%	-8%
COc1ccc2c(c1)-c1nc(/N=C/c3c(O)ccc4ccccc34)sc1CC2	18µM*	-19%	-5%	-3%	-8%[10 µM]	?
CCN1CC(CN(C)Cc2nc(-c3cccs3)no2)CC1=O (centres undefined)	4%	-4%[46 µM]	-2%[9.22 µM]	4%	0%[10 µM]	nt
COc1cccc(CN=CC2=C(O)CC(C)(C)CC2=O)c1OC	?	-15%	-6%	-1%	-1%	?
COc1ccc(/C=C2/SC(=S)N(CCC(=O)O)C2=O)cc1	?	?	-7%	-3%	-15%	-26%
